Test results as given in PubChem BioAssay AID1347421 (Sanford-Burnham Center for Chemical Genomics, 2020).
The full ranking holds about 1,500 compounds; the median of “activity” is about 2, and the lowest 2% start at about -18. This is one part of a sample in which the lowest values are shown more often than they occur. The source made the active and inactive calls.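 The calls were made as follows: active = inhibition of at least 40% at 10 µM; inconclusive = no clear call, values can overlap the other calls; inactive = the rest.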

molecular target: Sulfhydryl oxidase 1 (Homo sapiens) (UniProt O00391); experiment: human QSOX1 sulfhydryl oxidase inhibition – biochemical, ROS-Glo luminescence, single concentration, confirmation (AID 1347421); settings: recombinant hQSOX1, RNase A substrate, ROS-Glo H2O2 luminescence; at 10 µM;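 also: 0% = DMSO wells with enzyme and 100% = wells lacking QSOX1 enzyme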
Sequence (O00391 whole entry, looked up): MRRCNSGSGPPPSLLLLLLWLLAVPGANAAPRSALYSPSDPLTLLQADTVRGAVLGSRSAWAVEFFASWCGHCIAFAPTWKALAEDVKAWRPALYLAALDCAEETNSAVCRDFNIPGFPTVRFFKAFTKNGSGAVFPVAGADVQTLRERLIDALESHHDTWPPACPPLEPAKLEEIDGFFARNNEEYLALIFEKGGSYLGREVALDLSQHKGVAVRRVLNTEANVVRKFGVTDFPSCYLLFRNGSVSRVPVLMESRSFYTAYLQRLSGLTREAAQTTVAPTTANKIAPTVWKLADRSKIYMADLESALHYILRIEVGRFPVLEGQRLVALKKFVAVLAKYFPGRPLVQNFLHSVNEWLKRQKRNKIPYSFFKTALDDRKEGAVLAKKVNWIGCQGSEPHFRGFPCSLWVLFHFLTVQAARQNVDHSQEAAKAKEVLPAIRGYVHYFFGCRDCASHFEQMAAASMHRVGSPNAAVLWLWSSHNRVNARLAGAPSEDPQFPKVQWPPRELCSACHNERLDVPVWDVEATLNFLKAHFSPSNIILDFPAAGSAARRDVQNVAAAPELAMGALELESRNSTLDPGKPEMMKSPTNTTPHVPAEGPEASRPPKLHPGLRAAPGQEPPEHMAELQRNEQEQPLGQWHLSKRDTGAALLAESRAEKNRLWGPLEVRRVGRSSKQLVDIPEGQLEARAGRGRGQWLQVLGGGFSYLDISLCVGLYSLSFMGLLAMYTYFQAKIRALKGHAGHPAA

| Compound | activity |
| --- | --- |
| COc1cccc(CNCc2ccc(F)cc2)c1 | -17.7% (inactive) |
| Cc1ccc(C(=O)N2CCC3(CCCN(Cc4ccc(F)c(F)c4)C3=O)C2)cn1 (stereo unspecified) | 3.9% |
| O=C(Nc1ccc(-c2nc3ccccc3[nH]2)cc1)c1ccccn1 | 5.8% |
| COc1ccc(S(=O)(=O)N2CCCC(C(=O)NC3CC3)C2)cc1OC (stereo unspecified) | -18.9% (inactive) |
| FC(F)(F)c1cc(-c2ccco2)nc(N2CCCCC2)n1 | -20.8% (inactive) |
| Cc1ccccc1CC(=O)NCC(C)C | -16% (inactive) |
| CCOC(=O)c1cccc(CSc2n[nH]c(N)n2)c1 | -1.9% (inactive) |
| O=C(NC(=O)N1CCCC1)c1ccc(Cl)cc1 | -2.8% (inactive) |
| CC(C)Cn1c(CN(C)Cc2ccco2)cnc1S(=O)(=O)CC1CCCO1 (stereo unspecified) | 4.1% |
| C=C(C)CN(CC)C(=O)c1cc(COc2ccc(-n3cncn3)cc2)on1 | 9.4% |
| NCc1ccccc1SC1=[C+]C=C[C+]=C1CN1CCOCC1 | -11.3% (inactive) |
| Cc1occc1C(=O)Nc1ccc([N+](=O)[O-])cn1 | 17.1% |
| NC(=O)COc1ccc(S(=O)(=O)N2CCOCC2)cc1 | -13.3% (inactive) |
| CC(C)(CO)NC(=O)CC(c1ccccc1)c1ccc(Cl)cc1 (stereo unspecified) | 0.5% |
| CC(C)Oc1ccc(NC(=O)CCN2C(=O)c3ccccc3C2=O)cc1 | 0.6% |
| Cc1ccccc1C(=O)Nc1c(Cl)ccc2nsnc12 | 0.9% |
| COC1=C(OC)C=CC(c2nnn(C3CCNCC3)n2)=[C+]1 | -20.6% (inactive) |
| COCC(=O)Nc1ccc(S(=O)(=O)N2CCCC(C)C2)cc1 (stereo unspecified) | 7.5% |
| CCSCCn1ncc(N2CCNCC2)cc1=O | 1.4% |

| Compound | activity |
| --- | --- |
| Cc1cc(N2CCN(C(=O)c3cn(Cc4ccccc4F)nn3)CC2)cc(C)n1 | 2.1% |
| COc1cccc(-c2n[nH]c3c2CN(CCc2ccccc2)CC3)c1 | 5.1% |
| COc1ccc(C2CC(=O)c3cnc(NC4CC4)nc3C2)cc1 (stereo unspecified) | 3.9% |
| COc1ccccc1Oc1ncccc1CNCC1CCOC1 (stereo unspecified) | 2.6% |
| O=C(Nc1n[nH]c(C2CCCCC2)n1)N1CCOC2(CCCC2)C1 | 1% |
| COc1ccccc1/C=C/CN1CCNC(=O)C1CC(=O)NCCOc1cccnc1 (stereo unspecified) | -2% (inactive) |
| COc1cc(C)nc(NC(=O)Nc2cccc(Cl)c2)n1 | -2.3% (inactive) |
| O=C(NCc1ccc2c(c1)OCO2)C1CCC(=O)N(CCc2cccc(F)c2)C1 (stereo unspecified) | -2% (inactive) |
| Cc1ccccc1C(=O)Nc1ccccc1C(=O)N(C)C | -20% (inactive) |
| O=C(CCc1ccsc1)N1CCOC(Cc2ccccc2Cl)C1 (stereo unspecified) | 20.5% |
| Fc1ccccc1-c1noc2c1CN(Cc1ccc3c(c1)OCCO3)CC2 | -4.5% (inactive) |
| Cc1cc(Br)c(S(=O)(=O)NCc2ccncc2)cc1C | 3.4% |
| CCN1CCN(c2ncc3c(n2)CC(c2ccc(OC)c(OC)c2)CC3=O)CC1 (stereo unspecified) | -19% (inactive) |
| O=c1c2ccccc2nc(NCCO)n1Cc1ccccc1 | -20.3% (inactive) |
| O=C1CCC(C(=O)N2CCC(Oc3cccc(F)c3)CC2)CN1CCc1ccccn1 (stereo unspecified) | 0.7% |
| CN(CCc1ccccn1)C(=O)CCC1CCCN(C(=O)Cc2cccnc2)C1 (stereo unspecified) | 4.4% |
| O=C(c1cc(S(=O)(=O)N2CCOCC2)c(Cl)cc1Cl)N1CCSCC1 | -18.4% (inactive) |
| Cc1noc(C)c1CC(=O)N1CCCC(CCC(=O)N(C)CCc2ccccn2)C1 (stereo unspecified) | 5.3% |
| NC(=O)C1(N2CCCCC2)CCN(C(=O)C2CCC(=O)N(C3CCCC3)C2)CC1 (stereo unspecified) | 5.6% |

| Compound | activity |
| --- | --- |
| CN(C)S(=O)(=O)c1cccc(S(C)(=O)=O)c1 | 8.2% |
| CCN(CC)C(=O)NCc1ccccn1 | -15.1% (inactive) |
| O=C(CC1C(=O)NCCN1Cc1cccnc1)NCCCn1ccc2ccccc21 (stereo unspecified) | 3.3% |
| COc1cc(C(=O)NC2CCCCC2)ccc1OC1CCN(C(C)=O)CC1 | 3.4% |
| Cn1ccnc1C1CCCCN1Cc1c(C(=O)N2CCCCCCC2)nc2sccn12 (stereo unspecified) | 10.8% |
| CCN(CC)C(=O)NCc1ccc2c(c1)OCO2 | -18.4% (inactive) |
| CS(=O)(=O)c1ncc(CO)n1Cc1ccccc1 | -4.5% (inactive) |
| COc1ccc(C2CC(=O)c3cn[nH]c3C2)cc1 (stereo unspecified) | -17.7% (inactive) |
| CN1CCCCCC1C(=O)NCc1cccnc1N1CCN(c2ccccn2)CC1 (stereo unspecified) | -5.2% (inactive) |
| O=C1CCCN1CCCNCc1cccc(OCC(O)CN2CCCCCC2)c1 (stereo unspecified) | 5.6% |
| O=C(O)c1ccc(S(=O)(=O)N2CCSCC2)cc1 | -3% (inactive) |
| Cc1ccc(S(=O)(=O)c2ncsc2Cl)cc1 | 0.6% |
| C=CCC1(CC=C)CCCN1C(=O)c1cn(CC2COc3ccccc3O2)nn1 (stereo unspecified) | -0.3% (inactive) |
| COc1ccc(S(=O)(=O)N2CCCC2)cc1N(C)S(C)(=O)=O | -11% (inactive) |
| FC(F)(F)c1cc(-c2ccco2)nc(NCc2cccs2)n1 | -4.8% (inactive) |
| CN(CCc1ccccn1)[C@@H]1CCN(Cc2ccc(C#CCO)s2)C[C@H]1O | 4.2% |
| O=C(Nc1ccccc1C(=O)NC1CC1)c1ccccc1Cl | 11.7% |
| Cc1cc(S(=O)(=O)n2ccnc2)c(C)c(C)c1C | -0.1% (inactive) |
